Bioassay records (PubChem)
This excerpt belongs to a sample that is enriched for hits.
Dicer inh: human Dicer pre-microRNA cleavage inhibition. Q9UPY3. cat-ELCCA pre-miR-21 Dicer processing, chemiluminescence; hits give high values. z-score at 25 µM. hit rate 6% among 47,000. AID 1347074; in the data active = z-score above about 3, passing the limit was not always enough;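 note: plate controls were vehicle for no effect and no enzyme for full effect; higher signal means more uncleaved substrate so more Dicer inhibition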
* = called active by the depositor.

SMILES | Dicer inh
CC(C)(C)c1ccc(Oc2cc3c(cc2[N+](=O)[O-])C(=O)NC3=O)cc1 | -0.26
C=CCOc1ccc(C2c3c(oc4ccc(F)cc4c3=O)C(=O)N2CCOC)cc1OC (configuration not stated) | -0.73
Cc1cc(Cl)ccc1Nc1nnc(-c2ccccc2Cl)s1 | -1.5
O=C(/C=C/c1ccc(O)cc1)CC(=O)/C=C/c1ccc(O)cc1 | -0.65
CC1c2ccsc2CCN1S(=O)(=O)c1ccccc1 (configuration not stated) | 3*
CSCC(CSC)OC(=O)Nc1ccc(Cl)cc1 | 1.3
O=C1CCCC2=C1C(c1ccc(Cl)cc1)c1c([nH]c(=O)[nH]c1=O)N2 (configuration not stated) | -1.8
CSc1nnc2c(n1)OC(C)=Nc1ccc(Br)cc1-2 | 1.9
Fc1ccccc1Nc1ncnc2sc3c(c12)CCCC3 | -0.77
CSc1sc(-c2nc(C(C)(C)C)cs2)c2c1C(=O)CCC2 | 0.15
C/C(=N\NC(=S)Nc1ccc(F)cc1)c1ccco1 | 0.88
COc1ccc(CNCC2(O)CCOC(C)(C)C2)cc1 (configuration not stated) | 3.6*
COC(=O)c1sc(-c2ccc(C(C)(C)C)cc2)cc1NS(=O)(=O)c1cn(C)cn1 | 3
O=C(NC1CCCC1)c1nn2c(c1Cl)NC(c1ccccc1)CC2C(F)(F)F (configuration not stated) | -0.2
COc1ccc(Br)cc1C1C2=C(Nc3c1c(=O)[nH]c(=O)n3C)c1ccccc1C2=O (configuration not stated) | -1.1
O=C1CN(c2ccc(OC(F)(F)F)cc2)C(=O)CN1CC1CC1 | 2.2
O=C(CSc1nnc(-c2ccco2)n1-c1ccc(OCc2ccccc2)cc1)c1ccccc1 | -0.72
Cc1cccc(NC(c2ccccc2F)c2ccc3cccnc3c2O)n1 (configuration not stated) | 0.26
Cc1ccc(-c2oc3ccccc3c(=O)c2O)cc1 | 3.2*
CCSC1=C(C#N)C(=O)NC(c2ccc(OC)c(OC)c2)S1 (configuration not stated) | 0.5
Cc1nn2c(=O)c(NC(=O)c3ccccc3)cnc2s1 | -2.1
Cc1ccc2c(C)nc(NC3=NCN(Cc4ccccc4)CN3)nc2c1 | -0.01
CCCCc1ccc(N=CNO)c(C)c1 | 4*
CCOC(=O)c1c(O)n(-c2ccccc2)c(=S)n(-c2ccccc2)c1=S | -1.6
Cc1ccc(-c2nnc3c4ccccc4c(C)nn23)cc1S(=O)(=O)N1CCC(C)CC1 | 5.5*
SMILES | Dicer inh
C=CCn1c(SCC(N)=O)nc2c(c1=O)C1(CCCCC1)Cc1ccccc1-2 | 0.59
COC(=O)c1sccc1Oc1ccc(C(F)(F)F)cc1NC(=O)c1cnn(-c2ccccc2)c1C(F)(F)F | -1.1
Cc1ccc(NS(=O)(=O)c2ccc(Cl)cc2)c([N+](=O)[O-])c1 | -0.45
Cc1cccnc1Nc1nc(-c2cccnc2)cs1 | 1.2
O=C1c2ccccc2NC(c2ccccc2O)N1c1ccc(F)cc1 (configuration not stated) | -0.68
CSc1ccccc1NC(=O)c1cc2n(n1)C(C(F)(F)F)CC(c1ccco1)N2 (configuration not stated) | -0.22
CC(C)N(CCC#N)C(=O)Nc1ccc2c(c1)CCO2 | 0.86
CCOC(=O)CNC(=O)c1ccccc1C(=O)NCC(=O)OCC | 0.52
CC(C)c1nc2sc3c(NCCO)ncnc3c2c2c1CCCC2 | 0.8
O=C(CSc1nc2ccccc2s1)Nc1ccc(Cl)cc1 | 0.57
Nc1ccc(-c2nc3cc4ccccc4cc3[nH]2)cc1 | 4*
CC(=O)n1c(-c2ccc(C)cc2)cc(-c2ccc(C)cc2)c(C#N)c1=O | 3.4*
CC(=O)Nc1ccc(-n2sc3c(c2=S)-c2cccc(C)c2NC3(C)C)cc1 | 7.9
O=C1c2oc3ccccc3c(=O)c2C(c2cccc(O)c2)N1Cc1ccccc1Cl (configuration not stated) | 1
COc1ccccc1C1CC(=O)C2=C(C1)NC(C)=C(C(=O)OC(C)C)C2c1cccs1 (configuration not stated) | 1
Cc1ccc2c(c1)sc1ncc(NC(=O)c3ccc(Cl)cc3)c(=O)n12 | -1
Cc1ccc(-c2nnc3c4ccccc4c(C)nn23)cc1S(=O)(=O)NC(C)(C)C | 1.1
O=C(NNC1=Nc2ccccc2SC1)c1ccccc1 | -0.72
CCc1ccc2[nH]c(C(=O)NCc3cc(Cl)ccc3Cl)cc2c1 | -4.1
Cc1nnc(Nc2ccccc2Cl)[nH]c1=O | -0.21
COC(=O)Nc1cc(C)nc2ccccc12 | -0.2
COc1ccc(C2C(C#N)=C(N)Oc3ccc4ccccc4c32)cc1 (configuration not stated) | 1.1
Cc1ccc(NC(=O)CCS(=O)(=O)Cc2ccccc2)c(Br)c1 | 4.5*
c1ccc2c(c1)N=C(NNC1=Nc3ccccc3SC1)CS2 | 3.8*
Cc1ccc2c(C)nc(Nc3nc4c(c(=O)[nH]3)CCCC4)nc2c1 | 0.79
SMILES | Dicer inh
O=C(NC1CC1)c1cc2n(n1)C(C(F)(F)F)CC(c1ccco1)N2 (configuration not stated) | -0.56
Nc1ccccc1NC(=O)c1ccccc1O | 0.52
O=C(CSc1ccccn1)N1CCN(S(=O)(=O)c2ccccc2)C1 | 3.4*
COc1ccc(-c2csc3nc(-c4ccc(F)cc4)oc(=O)c23)cc1 | 0.76
Cc1cccc(N2C(=O)CC(n3ccnc3)C2=O)c1C (configuration not stated) | 3.5*
COc1cc(-c2nc3ccc(OC(C)=O)cc3c(=O)o2)ccc1OC(C)=O | -2.1
c1cc2c(cc1-c1nc3sc(-c4ccc5c(c4)OCO5)nc3s1)OCO2 | 0.77
CSc1nnc2c(n1)OC(c1cccs1)N(C(C)=O)c1ccccc1-2 (configuration not stated) | -0.87
O=C(CSc1nccc(C(F)(F)F)n1)Nc1ccc(Br)cc1 | -1.1
O=c1cc(O)c2cccc3c2n1CCC3 | -0.63
C=C1SC(=Nc2cccc(OC)c2)N(C(=O)c2ccc([N+](=O)[O-])cc2)C1(C)C | -1.1
COc1ccc(Cc2nn3c(Cc4ccccc4)nnc3s2)cc1 | -0.44
CCOC(=O)c1cnc2cc(Cl)c(F)cc2c1N1CC(C)OC(C)C1 (configuration not stated) | 11*
CCOC(=O)c1ccc(-n2sc3c(c2=S)-c2ccccc2NC3(C)C)cc1 | 0.62
Cc1cccc2c1N[C@H](c1ccc(C(=O)O)cc1)C1CC=CC21 (some centres not stated) | 0.98
Cc1ccc(N)c(C(=O)Nc2ccc(Cl)cc2)c1 | 5.1*
O=C1c2oc3ccccc3c(=O)c2C(c2cccc(OCc3ccccc3)c2)N1c1ccccn1 (configuration not stated) | 2.6
O=C(CS(=O)(=O)c1ccc(C(F)(F)F)cn1)NNC(=O)Nc1ccccc1 | 0.12
O=C(NC(=S)Nc1c(Cl)cccc1Cl)c1ccccc1 | 0.31
O=C1CC(C(=O)Nc2cccc(F)c2)n2c(nc3ccccc32)N1 (configuration not stated) | -0.23
Cc1ccc2c(c1)c1c(n2CC(O)CNCc2ccccc2)C(=O)CCC1 (configuration not stated) | -1.3
Cc1nnc(SCC(=O)Nc2nsc(-c3ccc(C(C)(C)C)cc3)n2)s1 | 1.8
NC(=S)Nc1csc(C(F)(F)F)c1-c1ccccc1 | 3.3*
Nc1nc(CSc2nnc3c(n2)[nH]c2ccccc23)cs1 | 26
Cc1ccc(O)c(C2Nc3ccccc3NC3=C2C(=O)CC(C)(C)C3)c1 (configuration not stated) | 1.5
SMILES | Dicer inh
O=c1[nH]nc(SCc2c(F)cccc2Cl)n1-c1ccccc1C(F)(F)F | 0.3
Cc1cc(N2C(=O)CC3(CCCC3)CC2=O)ccc1Br | 3.2*
CCCN1C(=O)C(O)(CC(=O)c2ccc(OC)cc2OC)c2cc(Br)ccc21 (configuration not stated) | -0.59
CS(=O)(=NS(=O)(=O)c1ccc(Cl)cc1)c1ccccc1 (configuration not stated) | -1.3
CC1CC(=O)C2=C(C1)Nc1ncnn1C2c1ccccc1 (configuration not stated) | 4.6*
COc1cccc(-n2c(/C=C/c3cn(C)c4ccccc34)nc3ccccc3c2=O)c1 | 6.8
O=C(NCCO)C(=O)NCC1CCCO1 (configuration not stated) | 2.7
